From PubChem
KDM5B inh: Primary screen for KDM5B Histone Demethylases FDH-coupled qHTS | 220,000 compounds, 2.6% hits | Lysine-specific demethylase 5B (Homo sapiens), Q9UGL1 | KDM5B demethylase, FDH-coupled NADH fluorescence (FDH is formaldehyde dehydrogenase) | Potency, µM (titrated, usually from 57.7 µM), hits mostly inhibitors; active means well fitted inhibition curve with a large enough effect; further: 0% is about no effect; nearly all actives have a fitted effect of over 70% in size
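Measured: NADH fluorescence change, 30 min, RT. System: KDM5BΔAP 200 nM final, H3K4me3 peptide, α-KG, Fe(II), ascorbate, NAD⁺ plus FDH, pH 7.5 HEPES. Compounds: titrated, 10 min pre-incubation with enzyme.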
* marks the source's active call; other numbers are inactive results; i = inactive. The entries come from a sample that favours hits as a whole. Potency means the concentration at half of the fitted maximal effect.

SMILES	KDM5B inh
O=C(CCCc1c[nH]c2ccccc12)Nc1cccc2cnccc12	i
CCc1nc2c(=O)n(CC(=O)NCc3ccc(SC)cc3)nc(C)c2s1	i
CCc1ccccc1S(=O)(=O)N1CCCC(Cn2c(C3CC3)nc3cccnc32)C1 (configuration not stated)	i
CC1(C)CCCC(C)(C#CCN2CCN(C(c3ccccc3)c3ccccc3)CC2)O1 (configuration not stated)	i
O=C(COc1ccccc1)N1CCC(Oc2cnc3c(ccn3-c3cncnc3)c2)CC1	i
COc1ccc(S(=O)(=O)N2C[C@@H]3C[C@H](C2)c2ccc(-c4ccc(OC(F)(F)F)cc4)c(=O)n2C3)cc1	28µM*
Cc1cc2nc(C)n(CCOc3ccccc3)c2cc1C	i
Cc1cc(F)ccc1NC(=O)c1cnc(-c2ccc(F)cc2)nc1-c1ccncc1	i
O=C1NC(=NC2CCCCC2)C2(CCCN(Cc3ccccc3)C2)N1c1cccnc1 (configuration not stated)	i
Fc1cccc(-c2nc(CN3CCOCC3)co2)c1	i
O=C1NC2(CCN([S+](=O)([O-])c3cccc(C(F)(F)F)c3)C2)COc2ccccc21 (configuration not stated)	i
COc1ccc(CC(=O)Nc2cccc(-c3ccc4nnc(C)n4n3)c2)cc1	i
COC1CCCN(c2cc(-c3cccc(C(F)(F)F)c3)nc3c(C)noc23)C1 (configuration not stated)	i
Cc1nc(-c2ccccc2)sc1C(C)N (configuration not stated)	i
COc1ccc(C(=O)N2CCC3(CC2)CC(=O)N(c2ccccc2)c2ccccc2O3)cc1	i
Cn1c(=O)c2c(nc(NCc3ccc(S(N)(=O)=O)cc3)n2Cc2ccccc2Cl)n(C)c1=O	i
O=C1CC2CCN(C(=O)c3ccc(F)cc3)CC2CCN1 (configuration not stated)	i
Cc1cc(C)c2nc(N3CCC(C(=O)NCc4ccccc4C)CC3)sc2c1	i
Cc1ccc(C)c(NC(=O)CN2C(=O)NC(c3ccccc3Cl)C3=C2COC3=O)c1 (configuration not stated)	i
Cc1cc2nc3n(c(=O)c2n1CC(=O)Nc1ccc(F)cc1)CCC3	i
COCc1ccc2c(c1)c(OC(C)(C)C(N)=O)nn2CCC(C)C	32µM*
Cc1ccc(CC(=O)C(C#N)C(=O)Nc2ccccc2Cl)cc1 (configuration not stated)	i
COc1ccccc1-c1ccnc(N[C@H]2CO[C@H]3[C@@H]2OC[C@@H]3NS(=O)(=O)c2ccc(NC(C)=O)cc2)n1	i
O=C1NC2(CCCN([S+](=O)([O-])c3cccc(C(F)(F)F)c3)C2)COc2ccccc21 (configuration not stated)	35µM*
Cc1nc2ncccn2c1C(=O)N1C[C@H]2C(=O)NC[C@@]2(C(=O)O)C1	28µM*
SMILES	KDM5B inh
O=C(Cc1ccc(Cl)c(Cl)c1)NCc1cccs1	i
CC(C)Cc1ccc(C(NC(=O)CC2(C(=O)O)CCCC2)c2cccs2)cc1 (configuration not stated)	i
O=C(NC[C@H]1COCc2nc3cccnc3n21)Nc1ccccc1	i
Cc1ccc(CN2CC[C@@H]3[C@H]2C(=O)NC[C@H](CCC(=O)N2CCN(c4ccccn4)CC2)N3C)cc1	32µM*
FC(F)(F)c1cccc(NC(=S)NCCc2ccncc2)c1	i
Cc1ccc(CC(=O)N[C@@H]2CN(c3ccncn3)C[C@H]2CN(C)C)cc1	i
CCC(O)C1CCN(C(=O)c2cnn3cc(CN(CC)CC)cnc23)CC1 (configuration not stated)	i
COc1cc(F)ccc1-c1nc(N2CCOCC2)cc2c1CN(CC(F)(F)F)C2=O	32µM*
CC1(COc2ccccc2)COc2ccc(C(=O)N3CCOCC3)cc2N1 (configuration not stated)	i
CCOCCCn1c(=N)c(C(=O)NC2CCCC2)cc2c(=O)n3cccc(C)c3nc21	i
O=C(NCCc1ccc(F)cc1)c1cc(-c2cccnc2)nc2ccccc12	i
COCCNC(=O)c1ccc2c(c1)N(C)C(CC(=O)N1CCC(C)CC1)CO2 (configuration not stated)	20µM*
O=C(N[C@H]1CO[C@H]2[C@@H]1OC[C@@H]2Nc1nccc(-c2cccs2)n1)c1ccccc1	35µM*
C[C@H](NC(=O)c1cc(-c2ccccc2)nc2ccccc12)C(=O)O	i
O=[S+]1([O-])NC2(CCN(Cc3ccsc3)CC2)COc2ccccc21	i
COCCNC(=O)c1nc(-c2ccc(F)cc2)c2cnccn12	32µM*
Cc1cccc(CNC(=O)NCC2CCN(Cc3ccncc3)C2)c1 (configuration not stated)	14µM*
CN1CC2(CCCN(Cc3cc4ccccc4o3)C2)OC1=O (configuration not stated)	i
COc1ccc(-c2cc(C(=O)N3CCOC(C)C3)c3ccccc3n2)cc1OC (configuration not stated)	i
CCCNC(=O)C[C@@H]1CCN(S(=O)(=O)c2c(C)noc2C)C[C@@H]1CC	i
CC1(C(=O)NCCc2ccccn2)CCc2cnc(NCc3ccccc3)nc21 (configuration not stated)	32µM*
Cc1c(CC(=O)NCc2ccccc2)c(=O)oc2cc(O)c(Cl)cc12	i
COCc1nncn1C1CCN(S(=O)(=O)c2ccc(OC)c(Cl)c2)CC1	i
Cc1cc(C)c(CNC(=O)c2cc(-c3cnn(C)c3C)cc3c2OCCN3C)c(=O)[nH]1	32µM*
CN(CCCc1[nH]nc(N)c1C#N)c1nc(-c2ccncc2)nc2ccccc12	i
CCc1ccc2c(CN(C)CCOc3cccc(C)c3)cc(=O)oc2c1	i
